# Measurements published in ChEMBL document CHEMBL1201862, “PubChem BioAssay data set” (2004).
# Entries with a potency or affinity are not part of this list.
# Biological target: T1, fMet-Leu-Phe receptor (Homo sapiens) (UniProt P21462)
# T1 sequence (whole entry): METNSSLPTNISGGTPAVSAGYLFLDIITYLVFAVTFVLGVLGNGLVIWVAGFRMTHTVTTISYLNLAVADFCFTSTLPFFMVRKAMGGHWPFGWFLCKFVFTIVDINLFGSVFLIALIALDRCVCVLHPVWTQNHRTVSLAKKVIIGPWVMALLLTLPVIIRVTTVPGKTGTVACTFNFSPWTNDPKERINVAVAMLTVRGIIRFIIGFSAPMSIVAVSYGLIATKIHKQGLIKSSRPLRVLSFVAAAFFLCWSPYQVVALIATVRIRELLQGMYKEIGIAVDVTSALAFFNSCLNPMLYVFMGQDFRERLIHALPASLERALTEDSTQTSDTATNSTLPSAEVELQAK
# Test: FPR1 fluorescent ligand binding inhibitors, dose response, cell-based, flow cytometry, Ki from IC50 (AID 724); call rule not given here
# Type: functional
row,Compound,KI MICROM
1,CCc1cc2c(=O)c(-c3nc4ccccc4n3C)c(C)oc2cc1OC(C)=O,0.3 µM (active)
2,Cc1sc2c(c1C)c(=O)n(Cc1ccccc1)c(=O)n2Cc1ccccc1F,> 44.3 µM (inactive)
3,O=C(Oc1ccc2c(=O)c(-c3ccccc3Cl)c(C(F)(F)F)oc2c1)c1cccs1,1.1 µM (active)
4,COc1ccc(OC)c(CNC(=O)Cn2c(=O)sc3ccccc32)c1,> 44.3 µM (inactive)
5,COc1ccc(-c2c(C(F)(F)F)oc3cc(OC(=O)c4cccnc4)ccc3c2=O)cc1OC,8.9 µM (active)
6,CCC(C)(C(=O)NC1CCCCC1)N(Cc1cccs1)C(C)=O (stereo not given),> 44.3 µM (inactive)
7,CC(C)C(=O)N(Cc1ccco1)S(=O)(=O)c1cccc2cccnc12,> 44.3 µM (inactive)
8,O=C(Oc1ccc2c(=O)c(Oc3ccccc3Br)c(C(F)(F)F)oc2c1)c1cccs1,> 44.3 µM (inactive)
9,COc1cccc(/C=C2/C(=O)NN(c3ccc(C)cc3)C2=O)c1,> 44.3 µM (inactive)
10,CCCC(=O)N(Cc1ccco1)S(=O)(=O)c1cccc2cccnc12,> 44.3 µM (inactive)
11,COc1ccc(C2C(C(=O)N3CCCC(C)C3)c3ccccc3C(=O)N2C)cc1 (stereo not given),> 44.3 µM (inactive)
12,COc1ccc(-c2c(C(F)(F)F)oc3cc(OC(=O)c4ccco4)ccc3c2=O)cc1OC,3.3 µM (active)
13,Cc1cccc(C2CC(=O)NC3=C2C(=O)CC(c2cccs2)C3)c1 (stereo not given),> 44.3 µM (inactive)
14,COCCN1C(=O)C(O)=C(C(=O)c2ccccc2)C1c1ccccc1OC (stereo not given),12.4 µM (inactive)
15,COc1cccc(-c2ccnc3[nH]n(-c4ccccc4)c(=O)c23)c1,> 44.3 µM (inactive)
16,O=C1CC(c2ccccc2C(F)(F)F)C2=C(CC(c3cccs3)CC2=O)N1 (stereo not given),> 44.3 µM (inactive)
17,Cc1[nH]c2c(-c3ccc(Cl)cc3)c(C(F)(F)F)nn2c(=O)c1Cc1ccccc1,2.5 µM (active)
18,Cc1cccc(C)c1NC(=O)C(NC(=O)Cc1cccs1)c1ccccc1 (stereo not given),> 44.3 µM (inactive)
19,COc1ccc(-c2c(C)nn3c(=O)c4c([nH]c23)CCCC4)cc1,> 44.3 µM (inactive)
20,COc1ccccc1-c1c(C(F)(F)F)oc2cc(OC(=O)c3ccco3)ccc2c1=O,1.1 µM (active)
